# Screening data (PubChem)
# The list is not random: actives were taken first. Their share in the collection is about 3.3%.
# UBC13 polyUb: UBC13 polyubiquitin chain formation inhibitors, primary screen, biochemical, TR-FRET, uHTS; inhibition, % at 20 µM; hit rate 0.47% among 330,000; AID 485273, 2010; in the data active = inhibition above about 45%, passing the limit was not always enough; inconclusive = no clear call, values can overlap the other calls
# Target sequence (P61088 whole entry, looked up): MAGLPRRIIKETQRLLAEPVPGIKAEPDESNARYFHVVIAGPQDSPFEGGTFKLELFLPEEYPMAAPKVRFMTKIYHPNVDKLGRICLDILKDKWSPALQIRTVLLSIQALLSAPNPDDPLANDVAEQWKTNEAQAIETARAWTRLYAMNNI
# SUMO HTRF inh: inhibitors of in vitro SUMOylation cascade, primary screen, biochemical, HTRF, uHTS. SUMO-conjugating enzyme UBC9 (Homo sapiens), P63279. HTRF SUMOylation assay, SAE1/SAE2 + UBC9. inhibition, % at 35 µM. hit rate 0.36% among 290,000; in the data active = inhibition above about 50%, passing the limit was not always enough; inconclusive = no clear call, values can overlap the other calls
# Target sequence (P63279 whole entry, looked up): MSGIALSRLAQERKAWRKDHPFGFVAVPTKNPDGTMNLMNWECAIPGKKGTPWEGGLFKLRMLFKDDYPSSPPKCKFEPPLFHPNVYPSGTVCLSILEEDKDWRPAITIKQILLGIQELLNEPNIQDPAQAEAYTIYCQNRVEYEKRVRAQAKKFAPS
# HGIII-sPLA2 inh: human group III sPLA2 inhibitors, primary screen, biochemical, QFRET, BODIPY PC-A2 liposome substrate. QFRET BODIPY PC-A2 liposome hydrolysis, fluorescence. inhibition, % at 12.2 µM. hit rate 0.56% among 370,000;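 active = inhibition above mean plus 3 SD of compounds lying within the high and low control bounds, cut at about 19% in these data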;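 also: 0% = median of test compound wells and 100% = no enzyme DMSO wells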
# NR3A LBD binder: binders of NR3A ligand-binding domain, primary screen, biophysical, differential scanning fluorimetry, uHTS; hit rate 2.5% among 340,000; NR3A LBD differential scanning fluorimetry, Tm shift; 0% = protein alone, 100% = glycine-bound protein; Tm shift relative to glycine control, % at 25 µM; Glutamate receptor ionotropic, NMDA 3A (GRIN3A) ligand-binding domain; AID 1259313, 2017;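 active = melting temperature shift of at least 10% of the positive control shift, at one fixed dose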
# Casp3 counter: CASP3 inhibitor validation, counterassay for project on UBE2N polyubiquitination blockers, biochemical, one dose | hit rate 4% among 1,400 | Recombinant caspase-3, Caspase-Glo 3/7 luminescence, 60 min | AID 488856, 2010 | inhibition, % at 20 µM | shares compounds with UBC13 polyUb;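 active = mean inhibition across replicates above about 26%, limit read from the data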;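 also: plate controls were DMSO with caspase-3 for no effect and DMSO wells lacking enzyme for full effect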
# Target sequence (P42574 whole entry, looked up): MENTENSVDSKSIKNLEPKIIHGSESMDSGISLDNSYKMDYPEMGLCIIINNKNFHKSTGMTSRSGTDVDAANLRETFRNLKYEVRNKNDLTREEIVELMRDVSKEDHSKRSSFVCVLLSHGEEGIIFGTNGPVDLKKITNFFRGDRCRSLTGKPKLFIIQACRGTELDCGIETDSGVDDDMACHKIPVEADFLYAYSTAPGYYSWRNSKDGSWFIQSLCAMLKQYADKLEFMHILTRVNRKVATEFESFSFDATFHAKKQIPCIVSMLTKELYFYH
# UBC13 conf: UBC13 polyubiquitination inhibitors, single-point retest, confirmation, biochemical, TR-FRET, single concentration; shares compounds with UBC13 polyUb; inhibition, % at 10 µM; hit rate 68% among 1,400; in the data active = inhibition above about 45%; inconclusive = no clear call, values can overlap the other calls
# * = called active by the depositor; ? = inconclusive; . = no result given.
SMILES,UBC13 polyUb,SUMO HTRF inh,HGIII-sPLA2 inh,NR3A LBD binder,Casp3 counter,UBC13 conf
CCCCCCCCOC(=O)c1c(CSC(=N)N)n(C)c2cc(Br)c(OC(C)=O)cc12,96*,-61,16,40*,4,114*
NC(N)=N/N=C/c1ccc(OCc2ccc(Cl)cc2)cc1,102*,12,0,-10,22,120*
Cc1c(NC(=O)CCCCCN2C(=O)c3ccccc3C2=O)c(=O)n(-c2ccccc2)n1C,106*,1,19,-1,0,110*
NC(N)=NCCCC(NC(=O)c1ccccc1)C(=O)Nc1ccc2ccccc2c1 (stereo not given),48*,.,1,5,-1,30
CC(=O)Nc1ccc(Nc2nc3ccccc3nc2NS(=O)(=O)c2ccccc2)cc1,9,7,-2,4,.,.
CC(=O)Nc1cccc(NC(=O)CSc2ncc(C(=O)Nc3ccc(F)cc3)c(=O)n2C)c1,51*,.,4,18*,97*,38
Cn1c(SCC(=O)NCC2CCCO2)ncc(C(=O)Nc2ccc(F)cc2)c1=O (stereo not given),59*,.,14,0,96*,60*
CCCCCCCCNS(=O)(=O)CC1NCc2ccccc21 (stereo not given),.,.,0,.,.,.
CCC(=O)N1c2ccc(C)cc2C2=NNC(=S)NC21O (stereo not given),47*,14,9,-8,3,-13
COc1ccc(C2Nc3ccccc3C(=O)N2Cc2ccccc2)cc1CSc1ccccn1 (stereo not given),5,-23,-7,-7,.,.
CCCCCOc1ccc(Br)cc1/C(C)=N/NC1=NCCN1,58*,-8,-2,2,-3,64*
CC(C)(C)OC(=O)NCCC(=O)Oc1ccc2ccc(=O)oc2c1,10,36,.,-3,.,.
CCCCCc1cc(=O)oc2c(C(CCN(CC)CC)c3ccc(OC)cc3)c(OC)cc(OC)c12 (stereo not given),83*,-4,-8,-5,-1,76*
COc1cc(/C=N/NC(=O)COc2cccc(F)c2)ccc1OS(=O)(=O)c1ccc(C)cc1,-13,5,-19,6,.,.
CCOC(=O)c1c(NC(=O)c2ccc(C)cc2)sc2c1CC(C)(C)NC2(C)C,49*,-4,.,.,-3,11
O=C(NCCN1CCN(c2ccccc2)CC1)c1ccc2c(c1)[nH]c(=S)n1c3ccccc3nc21,47*,29,4,6,2,?
CCCc1nn2c(N)c(/C=C3\C=Nc4ccccc43)c(=O)nc2s1,-8,23,-23,2,.,.
Cc1cccc(NC(=O)c2cc(-c3c(C)cc(C)cc3O)n[nH]2)c1,-6,8,-8,-11,.,.
Cc1ccnc(NCc2c(O)ccc3ccccc23)c1,54*,-2,-17,-6,-1,76*
Cc1ccccc1C(=O)NCC(=O)NNC(=S)NC(=O)c1ccccc1,80*,-23,-4,-1,1,82*
NC(=O)c1nsc(C(=O)N(c2cccc(F)c2)C(C(=O)NCC2CCCO2)c2ccc3ncccc3c2)c1N (stereo not given),33,11,-6,-2,.,.
CN(Cc1ccccc1)C(=O)CCSc1nc(-c2ccc3c(c2)OCO3)cc(C(F)(F)F)n1,46*,1,7,-2,-2,42
Cc1cc(N(C)/N=C/c2ccccc2)nc(-c2ccccc2O)n1,3,30,-2,-1,.,.
COc1ccc(Nc2nc(N)c([N+](=O)[O-])c(NCCO)n2)cc1,3,8,-1,1,.,.
COC(=O)C[C@H]1CC[C@@H]2[C@@H](COc3ccc(NC(=O)C4CCCCC4)cc3C(=O)N2C)O1,.,.,5,.,.,.
SMILES,UBC13 polyUb,SUMO HTRF inh,HGIII-sPLA2 inh,NR3A LBD binder,Casp3 counter,UBC13 conf
Cc1cc(C(C)(C)CC(C)(C)C)ccc1OCCOCC[N+](C)(C)Cc1ccccc1,100*,.,-7,-3,-2,105*
COC(=O)c1cccc(NC(=O)Cc2coc3cc(OC)ccc23)c1,48*,-18,-20,-25,-3,53*
CCN(Cc1ccccc1)S(=O)(=O)c1ccc(C(=O)N(CCCN(C)C)c2nc3cc(C)cc(C)c3s2)cc1,74*,.,-5,1,-3,109*
CN(Cc1ccccc1F)C(=O)C1CCCN(c2ncccn2)C1 (stereo not given),.,.,10,.,.,.
COC(=O)[C@]12C[C@H](CC(=O)NCCCCc3ccccc3)C(=O)N(Cc3cccc4ccccc34)C1=C[C@H](C(C)C)O[C@@H]2C1CC1,.,.,-11,.,.,.
CCCCCCCCCCCCCCCC[N+](C)(C)CCN(Cc1ccc(OC)cc1)c1ncccn1,119*,.,.,23*,0,124*
O=C(Nc1cccc(Cl)c1)Nc1ccccc1C(=O)O,-10,28,1,4,.,.
CCOC(=O)C1=C(c2ccccc2)NC(N)=NC1c1ccc(OCc2ccc(Cl)cc2)c(OC)c1 (stereo not given),49*,-24,-14,0,6,87*
Cc1nc(CNS(=O)(=O)c2cccs2)cs1,-23,-3,7,-1,.,.
COCCNC(=O)[C@]1(C#N)CC(=O)N(C)[C@@H]1c1ccccc1,.,.,4,.,.,.
COc1ccc(C(=O)c2c(C)oc3ccc(O)cc23)cc1,8,3,-5,0,.,.
Cc1cccc(NC(=O)c2cccc3c2-c2ccccc2C3=O)n1,5,12,-1,-1,.,.
COc1cccc(N2CC(C(=O)Nc3nnc(SCC(=O)Nc4ccc(NC(C)=O)cc4)s3)CC2=O)c1 (stereo not given),-5,-1,-14,3,.,.
Brc1ccc(-c2nnc3ccc(N4CCN(c5ccccc5)CC4)nn23)cc1,62*,14,.,-1,-3,18
CN(C)CCCN(C(=O)c1ccc2c(c1)CCCC2)c1nc2ccc(Cl)cc2s1,65*,12,-25,11*,2,93*
CN(C)c1ccc(NC(=O)CN2CCC(NC(=O)C3CCCCC3)CC2)cc1,64*,7,10,-1,-2,82*
C#CCOCCOCCOCCNc1nc(N2CCN(C(=O)[C@H](CCCCN)n3cc(CN)nn3)CC2)nc(N2CCN(C(=O)[C@H](CCC(=O)O)n3cc([C@@H](N)CCCCN)nn3)CC2)n1,105*,.,0,3,-3,114*
Cc1cccc2c1-c1sc(C(=O)NCCCN3CCCC(C)C3)cc1CO2 (stereo not given),67*,38,-17,-4,4,97*
C#CCNC(=O)C[C@@H]1C(=O)N(CCc2ccc(Cl)cc2)/C2=C/CCCCC[C@@]21C(=O)OCC,.,.,0,.,.,.
CCCNC(=O)c1oc2ccc3c(c2c1C)C=CC(C)(C)O3,-7,4,7,-7,.,.
CCOc1ccc(NC(=O)NNC(=O)c2cc3ccccc3cc2O)cc1,7,34,14,2,.,.
